# Test results published in PubChem BioAssay AID1159580 (chemical genetic matrix, 2015).
# Several values for one entry are separate records, joined by “and”; a condition that tells them apart may be missing. Equal values may be shown once. The whole screen tested about 5,500 compounds, of which about 2,000 (36%) were called active. Another 18% or so got no clear call; they are omitted. This is one part of the list. Values without a mark were called inactive. Cut-off read from the data, not from the text of the source: active = normalized growth mostly below about 0.91 (no sharp cut-off); inconclusive = no clear call, values can overlap the other calls; inactive = mostly above about 0.92.
# Experiment: chemical genetic growth profiling, strain panel (AID 1159580);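 note: tested at 20 µM; growth read once vehicle control cultures reached saturation at 30 °C; 1 = growth at the plate median or of vehicle wells; lower values mean less growth of the strain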
# Conditions: S. cerevisiae deletion strains, growth OD
smiles,measurement,setting,value
O=c1cc(-c2ccccc2)oc2cc(O)c(O)c(O)c12,normalized growth,"locus YAL013W, strain DEP1, hits give low values",0.367 (active)
same,normalized growth,"locus YAL021C, strain ccr4, hits give low values",0.0818 (active)
same,normalized growth,"locus YAL026C, strain drs2, hits give low values",0.198 (active)
same,normalized growth,"locus YAL030W, strain snc1, hits give low values",0.562 (active)
same,normalized growth,"locus YBL061C, strain skt5, hits give low values",0.449 (active)
same,normalized growth,"locus YBR009C, strain hhf1, hits give low values",0.535 (active)
same,normalized growth,"locus YBR021W, strain FUR4, hits give low values",0.885
same,normalized growth,"locus YBR023C, strain chs3, hits give low values",0.279 (active)
same,normalized growth,"locus YBR171W, strain sec66, hits give low values",0.386 (active)
same,normalized growth,"locus YBR229C, strain ROT2, hits give low values",0.458 (active)
same,normalized growth,"locus YBR231C, strain swc5, hits give low values",0.29 (active)
same,normalized growth,"locus YBR279W, strain paf1, hits give low values",0.574 (active)
same,normalized growth,"locus YCL011C, strain gbp2, hits give low values",0.565 (active)
same,normalized growth,"locus YCL016C, strain dcc1, hits give low values",0.683 (active)
same,normalized growth,"locus YCL029C, strain bik1, hits give low values",0.174 (active)
same,normalized growth,"locus YCL069W, strain vba3, hits give low values",0.608 (active)
same,normalized growth,"locus YCR088W, strain abp1, hits give low values",0.604 (active)
same,normalized growth,"locus YDL005C, strain med2, hits give low values",0.636 (active)
same,normalized growth,"locus YDL035C, strain GPR1, hits give low values",0.402 (active)
same,normalized growth,"locus YDL040C, strain nat1, hits give low values",0.612 (active)
same,normalized growth,"locus YDL074C, strain BRE1, hits give low values",0.219 (active)
same,normalized growth,"locus YDL101C, strain DUN1, hits give low values",0.115 (active)
same,normalized growth,"locus YDL134C, strain PPH21, hits give low values",0.586 (active)
same,normalized growth,"locus YDL185W, strain tfp1, hits give low values",0.549 (active)
same,normalized growth,"locus YDL192W, strain arf1, hits give low values",0.512 (active)
same,normalized growth,"locus YDR001C, strain nth1, hits give low values",0.721 (active)
same,normalized growth,"locus YDR069C, strain doa4, hits give low values",0.127 (active)
same,normalized growth,"locus YDR101C, strain arx1, hits give low values",0.176 (active)
same,normalized growth,"locus YDR137W, strain rgp1, hits give low values",0.161 (active)
same,normalized growth,"locus YDR150W, strain NUM1, hits give low values",0.591 (active)
same,normalized growth,"locus YDR159W, strain sac3, hits give low values",0.148 (active)
same,normalized growth,"locus YDR162C, strain NBP2, hits give low values",0.224 (active)
same,normalized growth,"locus YDR195W, strain ref2",0.327 (active)
same,normalized growth,"locus YDR297W, strain sur2, hits give low values",0.445 (active)
same,normalized growth,"locus YDR318W, strain mcm21, hits give low values",0.589 (active)
same,normalized growth,"locus YDR334W, strain swr1, hits give low values",0.351 (active)
same,normalized growth,"locus YDR335W, strain msn5, hits give low values",0.138 (active)
same,normalized growth,"locus YDR388W, hits give low values",0.555 (active)
same,normalized growth,"locus YDR392W, strain spt3, hits give low values",0.562 (active)
same,normalized growth,"locus YDR502C, strain sam2, hits give low values",0.214 (active)
same,normalized growth,"locus YEL003W, strain gim4, hits give low values",0.291 (active)
same,normalized growth,"locus YEL037C, strain rad23, hits give low values",0.407 (active)
same,normalized growth,"locus YEL061C, strain CIN8 (second series), hits give low values",0.695 (active)
same,normalized growth,"locus YEL061C, strain CIN8, hits give low values",0.496 (active)
same,normalized growth,"locus YER015W, strain faa2, hits give low values",0.287 (active)
same,normalized growth,"locus YER016W, strain bim1, hits give low values",0.736 (active)
same,normalized growth,"locus YER110C, hits give low values",0.851 (active)
same,normalized growth,"locus YER111C, strain swi4, hits give low values",0.113 (active)
same,normalized growth,"locus YER155C, strain BEM2 (second series), hits give low values",0.338 (active)
same,normalized growth,"locus YER155C, strain BEM2, hits give low values",0.449 (active)
same,normalized growth,"locus YER167W, strain BCK2, hits give low values",0.573 (active)
same,normalized growth,"locus YFR010W, strain ubp6, hits give low values",0.218 (active)
same,normalized growth,"locus YGL078C, strain dbp3, hits give low values",0.84 (active)
same,normalized growth,"locus YGL086W, strain mad1, hits give low values",0.636 (active)
same,normalized growth,"locus YGL167C, strain pmr1, hits give low values",0.396 (active)
same,normalized growth,"locus YGL173C, strain kem1, hits give low values",0.23 (active)
same,normalized growth,"locus YGL227W, strain vid30, hits give low values",0.677 (active)
same,normalized growth,"locus YGL240W, strain doc1, hits give low values",0.657 (active)
same,normalized growth,"locus YGL248W, strain PDE1, hits give low values",0.561 (active)
same,normalized growth,"locus YGL253W, strain hxk2, hits give low values",0.485 (active)
same,normalized growth,"locus YGR078C, strain PAC10, hits give low values",0.536 (active)
same,normalized growth,"locus YGR135W, strain pre9, hits give low values",0.443 (active)
same,normalized growth,"locus YGR229C, strain SMI1, hits give low values",0.107 (active)
same,normalized growth,"locus YGR252W, strain gcn5, hits give low values",0.576 (active)
same,normalized growth,"locus YHR013C, strain ard1, hits give low values",0.504 (active)
same,normalized growth,"locus YHR027C, strain rpn1, hits give low values",0.295 (active)
same,normalized growth,"locus YHR030C, strain SLT2, hits give low values",0.304 (active) and 0.677 (active)
same,normalized growth,"locus YHR079C, strain IRE1 (second series), hits give low values",0.139 (active)
same,normalized growth,"locus YHR079C, strain IRE1, hits give low values",0.612 (active)
same,normalized growth,"locus YHR094C, strain hxt1, hits give low values",0.699 (active)
same,normalized growth,"locus YHR129C, strain ARP1, hits give low values",0.531 (active)
same,normalized growth,"locus YHR142W, strain chs7, hits give low values",0.285 (active)
same,normalized growth,"locus YHR200W, strain rpn10, hits give low values",0.604 (active)
same,normalized growth,"locus YIL066C, strain RNR3, hits give low values",0.425 (active)
same,normalized growth,"locus YIL073C, strain SPO22, hits give low values",0.381 (active)
same,normalized growth,"locus YIL125W, strain kgd1, hits give low values",0.808 (active)
same,normalized growth,"locus YIR030C, strain dcg1, hits give low values",0.359 (active)
same,normalized growth,"locus YJL092W, strain hpr5, hits give low values",0.531 (active)
same,normalized growth,"locus YJL095W, strain BCK1 (second series), hits give low values",0.218 (active)
same,normalized growth,"locus YJL095W, strain BCK1, hits give low values",0.0738 (active) and 0.684 (active)
same,normalized growth,"locus YJL115W, strain asf1, hits give low values",0.648 (active)
same,normalized growth,"locus YJL129C, strain trk1, hits give low values",0.312 (active)
same,normalized growth,"locus YJL134W, strain LCB3, hits give low values",0.588 (active)
same,normalized growth,"locus YJL154C, strain vps35, hits give low values",0.68 (active)
same,normalized growth,"locus YJL164C, strain tpk1, hits give low values",0.347 (active)
same,normalized growth,"locus YJL166W, strain qcr8, hits give low values",0.437 (active)
same,normalized growth,"locus YJL168C, strain set2, hits give low values",0.808 (active)
same,normalized growth,"locus YJL187C, strain SWE1 (second series), hits give low values",0.106 (active)
same,normalized growth,"locus YJR043C, strain POL32, hits give low values",0.288 (active)
same,normalized growth,"locus YJR066W, strain TOR1, hits give low values",0.68 (active)
same,normalized growth,"locus YJR075W, strain HOC1, hits give low values",0.558 (active)
